Data from PubChem BioAssay AID652053 (Broad Institute, 2013).
Out of some 1,300 compounds screened, about 930 (72%) were called active.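 Rule for the calls: active = fitted curve reaches 40% activation signal increase at or below the top valid tested concentration in every replicate test; inconclusive = replicate tests disagree in their calls; inactive = all replicate tests inactive, including effects opposite the expected signal rise.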 So high a share suggests a set chosen from earlier hits. Only a sample is shown. Measured potencies and affinities stand elsewhere.

Test: suppression of miR-122 activity, Renilla luciferase sensor – cell-based, Huh7 psiCHECK-miR122, cherry-pick, dose response (AID 652053)
Details: Huh7 psiCHECK-miR122 Renilla luciferase reporter, 48 h; series mostly up to 35 µM; activation (miR-122 inhibition): at the top concentration

Activation (miR-122 inhibition), inactive:
COc1ccccc1C(=O)Nc1ccc2c(c1)C(=O)N(C)[C@@H]1CC[C@H](CC(=O)NCc3ccc(Cl)c(Cl)c3)O[C@H]1CO2 -5.9%
COc1ccccc1CNC(=O)C[C@@H]1CC[C@@H]2[C@H](COc3ccc(NC(=O)Nc4ccc(F)c(F)c4)cc3C(=O)N2C)O1 -27.8%
COc1ccccc1C(=O)Nc1ccc2c(c1)C(=O)N(C)[C@@H]1CC[C@@H](CC(=O)NCc3ccc(Cl)c(Cl)c3)O[C@@H]1CO2 -8.54%
COc1ccccc1CNC(=O)C[C@@H]1CC[C@@H]2[C@@H](COc3ccc(NC(=O)Nc4ccc(F)c(F)c4)cc3C(=O)N2C)O1 -28.1%
COc1ccccc1C(=O)Nc1ccc2c(c1)C(=O)N(C)[C@@H]1CC[C@@H](CC(=O)NCc3ccc(Cl)c(Cl)c3)O[C@H]1CO2 -25%
COc1ccccc1C(=O)Nc1ccc2c(c1)C(=O)N(C)[C@@H]1CC[C@H](CC(=O)NCc3ccc(Cl)c(Cl)c3)O[C@@H]1CO2 -24.2%
O=C(c1ccccc1F)N1C[C@H]2[C@@H](c3ccccc31)[C@@H](CO)N2Cc1ccc2c(c1)OCO2 6.54%
CCOc1ccc(Cl)cc1S(=O)(=O)n1cnc2cc(C)c(C)cc21 29.3%
Cc1ccc(-n2nnc(-c3nccs3)n2)cc1 16.2%
CCOc1ccc(CSC2=NCCN2)cc1Cl 20.8%
CCCNC(=O)C[C@@H]1CC[C@H]2[C@H](COc3ccc(NC(=O)Cc4cccs4)cc3C(=O)N2C)O1 -2.59%
CCc1cccc(CC)c1NC(=O)COC(=O)C1(c2ccc(Cl)cc2)CCCC1 -10.1%
COc1ccc(OC)c(S(=O)(=O)N2CCNCC2)c1 -9.55%
Cn1nc(CC(=O)N2CCN(c3ccccc3)CC2)c2ccccc2c1=O -11%
COc1cccc(C(=O)N2C[C@@H]3[C@H](c4ccccc42)[C@H](CO)N3C(=O)c2ccc(F)cc2)c1 22.7%
COc1cccc(C(=O)N2C[C@@H]3[C@H](c4ccccc42)[C@@H](CO)N3C(=O)c2ccc(F)cc2)c1 -8.38%
CC(C)NC(=S)N1CCn2c(nc3ccccc32)C1 8.37%
CC(C)CC(=O)NCCCN1CCN(CCCNC(=O)CC(C)C)CC1 -6.68%
CCOC(=O)c1ccc(-n2ccnc2)c(NC(=O)c2cccc(Br)c2)c1 8.02%
Cn1cnc(S(=O)(=O)N2C[C@@H](O)COC[C@H]3O[C@@H](CC(=O)NC4CCCC4)CC[C@@H]32)c1 0.434%
CCOC(=O)CN1C(=O)C(C)(C)Oc2ccc(C(=O)Nc3ccccc3)cc21 -9.1%
CC(=O)N1[C@H](CNC(=O)C2CC2)[C@@H](c2ccc(-c3ccccc3)cc2)[C@@H]1CO -2.22%
Cc1cc(C)c2nc(Nc3nc(CSc4nc5ccccc5[nH]4)cc(=O)[nH]3)nc(C)c2c1 101%
O=C(C1CCN(Cc2ccc(F)cc2)CC1)N1CCN(C/C=C/c2ccccc2)CC1 -10.2%
CC(=O)N1CCc2cc(S(=O)(=O)NCCCN3CCN(Cc4ccccc4)CC3)ccc21 6.61%
COc1ccc(-c2cc(NC(C)=O)c3ncc(-c4cc(OC)c(OC)c(OC)c4)n3c2)cn1 38.9%
N#C/C(=N\Nc1ccc(S(=O)(=O)N2CCCCC2)cc1)C(N)=S 0.783%
COc1cc(S(=O)(=O)N2CCOCC2)ccc1NC(=O)CSc1n[nH]c(=O)[nH]c1=O 7.53%
Cc1ccc(NC(=O)c2ccc(S(=O)(=O)N3CCOCC3)cc2)nc1 12.6%
C[C@H](CO)N1C[C@H](C)[C@H](CN(C)Cc2ccc3c(c2)OCO3)Oc2ccc(N(C)C)cc2CC1=O 9.52%
C[C@H](CO)N1C[C@H](C)[C@H](CN(C)Cc2ccc(C(F)(F)F)cc2)Oc2ccc(N(C)C)cc2CC1=O 12.2%
COC(=O)C(CC(C)C)Oc1ccc2c(C)cc(=O)oc2c1 (stereo not drawn) 7.53%
CC(Oc1ccc(Cl)cc1)c1ccnn1S(=O)(=O)c1ccc(Cl)cc1 (stereo not drawn) 13.2%
COC(=O)c1ccccc1NC(=O)Cn1c(-c2nonc2N)nc2ccccc21 22.3%
C[C@H]1CN([C@@H](C)CO)C(=O)Cc2cc(NC(=O)Nc3cccc4ccccc34)ccc2O[C@H]1CN(C)C(=O)Nc1cccc2ccccc12 -9%
C[C@H]1CN([C@@H](C)CO)C(=O)Cc2cc(NC(=O)Nc3cccc4ccccc34)ccc2O[C@@H]1CN(C)C(=O)Nc1cccc2ccccc12 5.36%
C[C@@H]1CN([C@@H](C)CO)C(=O)Cc2cc(NC(=O)Nc3cccc4ccccc34)ccc2O[C@H]1CN(C)C(=O)Nc1cccc2ccccc12 -8.21%
C[C@H](CO)N1C[C@H](C)[C@@H](CN(C)C(=O)Nc2cccc3ccccc23)Oc2ccc(NC(=O)Nc3cccc4ccccc34)cc2CC1=O -5.3%
COc1ccc(NC(=O)Nc2cccc3c2O[C@H](CN(C)Cc2ccc4c(c2)OCO4)[C@@H](C)CN([C@@H](C)CO)C3=O)cc1 26.5%
FC(F)(F)c1nnc2c(Sc3ccccc3)nc3ccc(Cl)cc3n12 -26.1%
CCC1=NN(C(=O)c2ccccc2O)C(O)(c2ccccc2)C1 (stereo not drawn) 9.78%
CCC(=O)N1[C@H](CN(CC)C(=O)c2cccc(F)c2)[C@H](c2ccccc2)[C@@H]1CO -7.02%
COc1ccc(CNC(=O)C(c2ccc(C)o2)N(Cc2cccs2)C(=O)Cc2cccs2)cc1 (stereo not drawn) 14.8%
CC(C)Cc1nc2sc3c(=O)[nH]cnc3c2c2c1CCC2 -10.5%
Cc1ccc(S(=O)(=O)Nc2ccc(C(=O)NCc3ccccn3)cc2)cc1 19.8%
O=c1[nH]c(=O)c2[nH]c(=O)n(-c3ccccc3)c2[nH]1 -5.9%
CCS(=O)(=O)N1Cc2ccccc2CC1C(=O)NCC12CC3CC(CC(C3)C1)C2 (stereo not drawn) -10.2%
O=C(c1ccc(F)cc1)N1[C@H](CO)[C@@H]2c3ccccc3NC[C@@H]21 28.1%
CCn1nc(C(=O)Nc2ccc(S(=O)(=O)Nc3nccs3)cc2)c2ccccc2c1=O 13%
CC(C)NC(=O)N1[C@H](CO)[C@@H]2c3ccccc3N(C(=O)c3ccc(F)cc3)C[C@@H]21 -10.3%
CCCNC(=O)N1[C@H](CO)[C@@H]2c3ccccc3N(C(=O)c3ccc(F)cc3)C[C@@H]21 2.61%
CCN(C[C@@H]1[C@@H](c2ccccc2)[C@@H](CO)N1C(=O)COC)S(C)(=O)=O -10% [at 30 µM]
O=C(Nc1ccccc1)c1cc([N+](=O)[O-])ccc1NC1CCCCC1 -3.71%
O=C(Nc1ccccc1Br)C1CCN(S(=O)(=O)c2cccs2)CC1 -12.6%
Cc1cc(C)cc(NC(=O)C2CCN(c3nccs3)CC2)c1 5.7%
CN1C(=O)c2cc(NC(=O)Cc3cccs3)ccc2OC[C@@H]2O[C@@H](CC(=O)NCC3CCCCC3)CC[C@@H]21 -1.42%
CN1C(=O)c2cc(NC(=O)NC3CCCC3)ccc2OC[C@H]2O[C@@H](CC(=O)O)CC[C@H]21 -4.5%
Cc1ccc(CC(=O)N(Cc2ccccc2)c2ccccn2)cc1 20.7%
Cc1ccc(-c2nc(CSCC(=O)NCCN3CCN(Cc4ccccc4)CC3)c(C)o2)cc1 -18.4%
CCCc1cc(=O)oc2cc(OCc3nn[nH]n3)ccc12 2.65%
COc1ccccc1CNC(=O)C[C@@H]1CC[C@H]2[C@@H](COc3ccc(NS(=O)(=O)c4ccc(C)cc4)cc3C(=O)N2C)O1 -6.29%
COc1ccccc1CNC(=O)C[C@H]1CC[C@@H]2[C@@H](COc3ccc(NC(C)=O)cc3C(=O)N2C)O1 -11.1%
COc1ccccc1CNC(=O)C[C@H]1CC[C@@H]2[C@H](COc3ccc(NS(=O)(=O)c4ccc(C)cc4)cc3C(=O)N2C)O1 -17.9%
COc1ccccc1CNC(=O)C[C@@H]1CC[C@@H]2[C@H](COc3ccc(NS(=O)(=O)c4ccc(C)cc4)cc3C(=O)N2C)O1 -18.5%
COc1ccccc1CNC(=O)C[C@@H]1CC[C@@H]2[C@H](COc3ccc(NC(C)=O)cc3C(=O)N2C)O1 -2.8%
CCOCc1nnc(NS(C)(=O)=O)s1 -3.47%
CS(=O)(=O)N1N=C(c2ccc(Cl)cc2)CC1c1cccs1 (stereo not drawn) 20.8%
c1ccc2c(c1)ccc1nnnn12 -9.49%
Cc1cccc(-c2nnc(-c3cccc4ccccc34)o2)c1 32.1%
OC(COC(c1ccc(Cl)cc1)c1ccc(Cl)cc1)CN1CCCC1 (stereo not drawn) -20%
COc1ccccc1CNC(=O)C[C@H]1CC[C@@H]2[C@@H](COc3ccc(NC(=O)Nc4ccc(F)c(F)c4)cc3C(=O)N2C)O1 -27.2%
CC1CCCC(NC(=O)COC(=O)c2ccccc2NC(=O)c2ccco2)C1C (stereo not drawn) 6.27%
Nc1nonc1C(=O)N1CCCC1 -0.662%
CCOc1ccccc1N1CCN(C(=O)c2ccc3[nH]c(C)c(C)c3c2)CC1 16.6%
COc1ccccc1N1CCN(C2CC(=O)N(c3cccc(Cl)c3)C2=O)CC1 (stereo not drawn) 6.61%
COc1ccccc1N1CCN(C(=O)c2ccc(Cn3c(=O)[nH]c4ccsc4c3=O)cc2)CC1 13.5%
COC(=O)c1ccc(/C=N/OCC(=O)NC2CCCCCCC2)cc1 7.74%
O=C(CN(C1CCCCC1)S(=O)(=O)c1ccc(Cl)cc1)NCc1cccnc1 24.2%
Cc1ccc(C)c(NC(=O)CSc2nnc(CCNC(=O)OC(C)(C)C)o2)c1 6.18%
Cc1ccc2cc(-c3noc(C(C)(C)C)n3)c(=O)[nH]c2c1 -11.5%
CC(=O)c1cccc(NC(=O)NCc2cccs2)c1 31%
O=c1c[n+]([O-])c2ccccc2n1OCc1c(F)cccc1F 0.654%
COc1ccc(S(=O)(=O)N2N=C(C)Oc3ccccc3C2=O)cc1 15.6%
COc1ccc(OCCCC(=O)NCCc2ccccc2)cc1 -2.51%
COc1ccc(-c2nc(SCc3ccccc3)n(S(C)(=O)=O)n2)cc1 -9.07%
COc1ccc(NC(=O)CCN2C(=O)c3ccccc3C2=O)cc1 14.3%
CC(=O)Nc1nonc1-n1nnc(C(=O)NCc2ccccc2)c1C -10.2%
O=C(CN(Cc1cccs1)S(=O)(=O)c1ccc(S(=O)(=O)NC2CCCCC2)cc1)Nc1ccccc1 -3.3%
